# In PMC5540273 (PLoS ONE, 2017):
# System: HUNK
# Details: concentration: 1 μM, replicates: in singlicate; n = 1
# 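Note: KINOMEscan kinase panel screen.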
row,SMILES,%Inh
1,COc1cc2c(cc1OC[C@@H](O)CO)ncc1c3ccc(C#N)cc3[nH]c21,0%
2,O=C(NCCCN1CCOCC1)c1cccc(Nc2nccc(Nc3ccc(Oc4ccccc4)cc3)n2)c1 [GW663929],0%
3,Cc1ccc(NC(=O)c2ccnc(N3CCN(C)CC3)c2)cc1-c1ccc(C(=O)NCC2CC2)cc1 [GW775604],34%
4,O=C(Nc1n[nH]c2cc(-c3cccc(F)c3)ccc12)C1CC1 [SB-735464],0%
5,COc1ccc(Nc2nccc(N3CCC(NC(=O)Nc4cccc(C(C)=O)c4)C3)n2)cc1 (centres unmarked) [GSK1379731],3%
6,COCCNC(=O)c1ccc(-c2cc(C(=O)NC3CC3)cc(F)c2C)cc1 [GW868318],7%
7,COc1ccc(CNC(=O)NC2CCN(c3ccnc(Nc4ccc(OC)cc4)n3)C2)cc1 (centres unmarked) [GSK1379727],0%
8,Nc1nccc(-c2c(-c3ccc(F)cc3)ncn2C2CCN(CC(F)(F)F)CC2)n1 [SB-236560],0%
9,O=C(NCCNc1ccnc(Nc2ccc(F)cc2)n1)Nc1ccccc1F [GSK1379880],0%
10,O=C(Nc1cccc(-c2nn3ncccc3c2-c2ccnc(Nc3cccc(C(F)(F)F)c3)n2)c1)c1c(F)cccc1F [GSK299495],4%
11,COc1ccc(Nc2ncc(C#N)c(Nc3ccccc3C(N)=O)n2)cc1N1CCN(C)CC1.Cl [GSK1558669],0%
12,O=c1cc(N2CCOCC2)nc2n(Cc3cccc4ccccc34)ccn12 [GSK2333389],0%
13,Fc1ccc(-c2ncn(CCCN3CCOCC3)c2-c2ccccn2)cc1 [SB-211742],54%
14,CN1c2ccc(NCc3ccc(F)cc3)cc2-c2c(cnn2C)S1(=O)=O,52%
15,Nc1nc(-c2ccc3c(N)n[nH]c3c2)cc(N2CCCC2)n1 [GSK2227430],0%
16,[2H]C([2H])(c1cccc(C(F)(F)F)c1C)n1ccn2c(=O)nc(N3CCOCC3)cc12 [GSK2336394],6%
17,COc1cc2ncn(-c3cc(OCc4sccc4Cl)c(C(N)=O)s3)c2cc1OC [GSK448459],0%
18,COc1cc2c(cc1OCCN1CCN(C)CC1)ncc1c3ccc(C#N)cc3[nH]c21,0%
19,Cc1nnc(-c2ccc3occ(-c4ccc(C(C)O)cc4)c3c2)o1 (centres unmarked),0%
20,Cn1cc(-c2ccc3c(c2)CCN3C(=O)Cc2ccccc2Cl)c2c(N)ncnc21 [GSK2608885],7%

# System: ICK
# Details: concentration: 1 μM, replicates: in singlicate; n = 1
row,SMILES,%Inh
1,N#Cc1ccc(-c2cc(-c3c[nH]nc3-c3ccccn3)ccn2)cc1 [GW693028],11%
2,CCc1ccnc(/C=C/c2n[nH]c3cc(Sc4ccccc4C(=O)NC)ccc23)c1,0%
3,Cc1cccc(-c2nc(Nc3ccc4ncsc4c3)c3ccccc3n2)n1 [GW867588],17%
4,O=C1NC(=O)C(N2CCc3ccccc32)=C1c1cccc(Cl)c1 [SB-408010],40%
5,NS(=O)(=O)c1cccc(-c2ccc3ncc(N4CCOCC4)nc3c2)c1 [GSK1535721],0%
6,CN1c2ccc(CNc3ccc(F)cc3)cc2-c2c(cnn2C)S1(=O)=O,0%
7,Cn1ccc2ncnc(Oc3ccc(NC(=O)Nc4ccncc4)c(Cl)c3)c21,0%
8,COc1cc(Nc2nccc(N3CCC(NC(=O)c4cccc(NC(C)=O)c4)C3)n2)cc(OC)c1OC (centres unmarked) [GSK1379754],0%
9,CSc1ccc(-c2cc3ncnc(SCC(=O)O)c3s2)cc1,0%
10,CC(C)(C)n1cnc2c(N)ncnc21 [SKF-97359],31%
11,Cc1nnc(-c2ccc(C)c(-c3ccc(C(=O)Nc4ccc(NS(C)(=O)=O)cc4)cc3)c2)o1 [GW702865],0%
12,COc1ccc(S(=O)(=O)NC2CCN(c3cc(C)nc(Nc4cccc(C#N)c4)n3)CC2)cc1.O=C(O)C(F)(F)F [GSK1653539],0%
13,Cc1c2ccc(N(C)c3ccnc(Nc4cccc(S(N)(=O)=O)c4)n3)cc2nn1Cc1ccccc1.Cl.Cl [GW787226],0%
14,COc1cc2c(cc1OC[C@@H](O)CO)ncc1c3ccc(C#N)cc3[nH]c21,0%
15,O=C(NCCCN1CCOCC1)c1cccc(Nc2nccc(Nc3ccc(Oc4ccccc4)cc3)n2)c1 [GW663929],0%
16,Cc1ccc(NC(=O)c2ccnc(N3CCN(C)CC3)c2)cc1-c1ccc(C(=O)NCC2CC2)cc1 [GW775604],0%
17,O=C(Nc1n[nH]c2cc(-c3cccc(F)c3)ccc12)C1CC1 [SB-735464],34%

row,SMILES,%Inh
1,COc1ccc(Nc2nccc(N3CCC(NC(=O)Nc4cccc(C(C)=O)c4)C3)n2)cc1 (centres unmarked) [GSK1379731],0%
2,COCCNC(=O)c1ccc(-c2cc(C(=O)NC3CC3)cc(F)c2C)cc1 [GW868318],40%
3,COc1ccc(CNC(=O)NC2CCN(c3ccnc(Nc4ccc(OC)cc4)n3)C2)cc1 (centres unmarked) [GSK1379727],0%
4,Nc1nccc(-c2c(-c3ccc(F)cc3)ncn2C2CCN(CC(F)(F)F)CC2)n1 [SB-236560],63%
5,O=C(NCCNc1ccnc(Nc2ccc(F)cc2)n1)Nc1ccccc1F [GSK1379880],0%
6,O=C(Nc1cccc(-c2nn3ncccc3c2-c2ccnc(Nc3cccc(C(F)(F)F)c3)n2)c1)c1c(F)cccc1F [GSK299495],8%
7,COc1ccc(Nc2ncc(C#N)c(Nc3ccccc3C(N)=O)n2)cc1N1CCN(C)CC1.Cl [GSK1558669],97.6%
8,O=c1cc(N2CCOCC2)nc2n(Cc3cccc4ccccc34)ccn12 [GSK2333389],0%
9,Fc1ccc(-c2ncn(CCCN3CCOCC3)c2-c2ccccn2)cc1 [SB-211742],0%
10,CN1c2ccc(NCc3ccc(F)cc3)cc2-c2c(cnn2C)S1(=O)=O,0%
11,Nc1nc(-c2ccc3c(N)n[nH]c3c2)cc(N2CCCC2)n1 [GSK2227430],0%
12,[2H]C([2H])(c1cccc(C(F)(F)F)c1C)n1ccn2c(=O)nc(N3CCOCC3)cc12 [GSK2336394],8%
13,COc1cc2ncn(-c3cc(OCc4sccc4Cl)c(C(N)=O)s3)c2cc1OC [GSK448459],12%
14,COc1cc2c(cc1OCCN1CCN(C)CC1)ncc1c3ccc(C#N)cc3[nH]c21,10%
15,Cc1nnc(-c2ccc3occ(-c4ccc(C(C)O)cc4)c3c2)o1 (centres unmarked),0%
16,Cn1cc(-c2ccc3c(c2)CCN3C(=O)Cc2ccccc2Cl)c2c(N)ncnc21 [GSK2608885],5%
